# Like-named read-outs stand apart in the source and are kept apart here.
# Key:
# Conditions in all cases: read-out: apparent Kd, n = 1
# SLK = test system: SLK
# STK10 = test system: STK10
# TBK1 = test system: TBK1
# [1] = compound concentrations:100 nM and 1000 nM (sheet 'Lestaurtinib' of Supplementary Table 1),run:Lestaurtinib_02577_R3,Plate:MR016
# [2] = compound concentrations:100 nM and 1000 nM (sheet 'Lestaurtinib' of Supplementary Table 1),run:Lestaurtinib_02584_R3,Plate:MR017
# [3] = compound concentrations:100 nM and 1000 nM (sheet 'Lestaurtinib' of Supplementary Table 1),run:Lestaurtinib_02601_R1,Plate:MR018
# [4] = compound concentrations:100 nM and 1000 nM (sheet 'Lestaurtinib' of Supplementary Table 1),run:Lestaurtinib_02624_R2,Plate:MR020
# [5] = compound concentrations:100 nM and 1000 nM (sheet 'Lestaurtinib' of Supplementary Table 1),run:Lestaurtinib_02741_R3,Plate:MR023
# [6] = compound concentrations:100 nM and 1000 nM (sheet 'Lestaurtinib' of Supplementary Table 1),run:Lestaurtinib_02748_R2,Plate:MR024
# [7] = compound concentrations:100 nM and 1000 nM (sheet 'Lestaurtinib' of Supplementary Table 1),run:Lestaurtinib_02765_R1,Plate:MR026
# [8] = compound concentrations:100 nM and 1000 nM (sheet 'Lestaurtinib' of Supplementary Table 1),run:Lestaurtinib_02765_R2,Plate:MR026
# [9] = compound concentrations:100 nM and 1000 nM (sheet 'Lestaurtinib' of Supplementary Table 1),run:Lestaurtinib_02766_R2,Plate:MR027
# [10] = compound concentrations:100 nM and 1000 nM (sheet 'Lestaurtinib' of Supplementary Table 1),run:Lestaurtinib_02768_R1,Plate:MR028
# [11] = compound concentrations:100 nM and 1000 nM (sheet 'Lestaurtinib' of Supplementary Table 1),run:Lestaurtinib_02795_R1,Plate:MR022
# [12] = compound concentrations:100 nM and 1000 nM (sheet 'Lestaurtinib' of Supplementary Table 1),run:Lestaurtinib_02795_R2,Plate:MR022
# [13] = compound concentrations:100 nM and 1000 nM (sheet 'Lestaurtinib' of Supplementary Table 1),run:Lestaurtinib_02802_R1,Plate:MR029
# [14] = compound concentrations:100 nM and 1000 nM (sheet 'Lestaurtinib' of Supplementary Table 1),run:Lestaurtinib_03252_R2,Plate:MR032
# [15] = compound concentrations:100 nM and 1000 nM (sheet 'Lestaurtinib' of Supplementary Table 1),run:Lestaurtinib_03260_R1,Plate:MR033
# [16] = compound concentrations:100 nM and 1000 nM (sheet 'Lestaurtinib' of Supplementary Table 1),run:Lestaurtinib_03260_R2,Plate:MR033
# [17] = compound concentrations:100 nM and 1000 nM (sheet 'Lestaurtinib' of Supplementary Table 1),run:Lestaurtinib_02339_R2,Plate:MR001
# [18] = compound concentrations:100 nM and 1000 nM (sheet 'Lestaurtinib' of Supplementary Table 1),run:Lestaurtinib_02364_R3,Plate:MR002
# [19] = compound concentrations:100 nM and 1000 nM (sheet 'Lestaurtinib' of Supplementary Table 1),run:Lestaurtinib_02422_R1,Plate:MR006
# [20] = compound concentrations:100 nM and 1000 nM (sheet 'Lestaurtinib' of Supplementary Table 1),run:Lestaurtinib_02438_R2,Plate:MR008
substance,measurement,setting,value
Lestaurtinib,potency estimated from few doses,"SLK; compound concentrations:100 nM and 1000 nM (sheet 'Lestaurtinib' of Supplementary Table 1),run:Lestaurtinib_02577_R2,Plate:MR016",1320 nM
same,potency estimated from few doses,SLK; [1],997 nM
same,potency estimated from few doses,"SLK; compound concentrations:100 nM and 1000 nM (sheet 'Lestaurtinib' of Supplementary Table 1),run:Lestaurtinib_02584_R2,Plate:MR017",1320 nM
same,potency estimated from few doses,SLK; [2],1580 nM
same,potency estimated from few doses,SLK; [3],1760 nM
same,potency estimated from few doses,"SLK; compound concentrations:100 nM and 1000 nM (sheet 'Lestaurtinib' of Supplementary Table 1),run:Lestaurtinib_02601_R3,Plate:MR018",1400 nM
same,potency estimated from few doses,"SLK; compound concentrations:100 nM and 1000 nM (sheet 'Lestaurtinib' of Supplementary Table 1),run:Lestaurtinib_02606_R2,Plate:MR019",1320 nM
same,potency estimated from few doses,"SLK; compound concentrations:100 nM and 1000 nM (sheet 'Lestaurtinib' of Supplementary Table 1),run:Lestaurtinib_02624_R1,Plate:MR020",1810 nM
same,potency estimated from few doses,SLK; [4],1130 nM
same,potency estimated from few doses,SLK; [5],1440 nM
same,potency estimated from few doses,SLK; [6],1330 nM
same,potency estimated from few doses,"SLK; compound concentrations:100 nM and 1000 nM (sheet 'Lestaurtinib' of Supplementary Table 1),run:Lestaurtinib_02752_R3,Plate:MR025",1330 nM
same,potency estimated from few doses,SLK; [7],1320 nM
same,potency estimated from few doses,SLK; [8],1130 nM
same,potency estimated from few doses,SLK; [9],1150 nM
same,potency estimated from few doses,SLK; [10],1300 nM
same,potency estimated from few doses,"SLK; compound concentrations:100 nM and 1000 nM (sheet 'Lestaurtinib' of Supplementary Table 1),run:Lestaurtinib_02768_R2,Plate:MR028",1400 nM
same,potency estimated from few doses,SLK; [11],1610 nM
same,potency estimated from few doses,SLK; [12],1360 nM
same,potency estimated from few doses,"SLK; compound concentrations:100 nM and 1000 nM (sheet 'Lestaurtinib' of Supplementary Table 1),run:Lestaurtinib_02795_R3,Plate:MR022",1530 nM
same,potency estimated from few doses,SLK; [13],1150 nM
same,potency estimated from few doses,"SLK; compound concentrations:100 nM and 1000 nM (sheet 'Lestaurtinib' of Supplementary Table 1),run:Lestaurtinib_02802_R2,Plate:MR029",964 nM
same,potency estimated from few doses,"SLK; compound concentrations:100 nM and 1000 nM (sheet 'Lestaurtinib' of Supplementary Table 1),run:Lestaurtinib_02802_R3,Plate:MR029",1350 nM
same,potency estimated from few doses,"SLK; compound concentrations:100 nM and 1000 nM (sheet 'Lestaurtinib' of Supplementary Table 1),run:Lestaurtinib_03172_R2,Plate:MR031",1460 nM
same,potency estimated from few doses,"SLK; compound concentrations:100 nM and 1000 nM (sheet 'Lestaurtinib' of Supplementary Table 1),run:Lestaurtinib_03172_R3,Plate:MR031",914 nM
same,potency estimated from few doses,"SLK; compound concentrations:100 nM and 1000 nM (sheet 'Lestaurtinib' of Supplementary Table 1),run:Lestaurtinib_03252_R1,Plate:MR032",1350 nM
same,potency estimated from few doses,SLK; [14],1400 nM
same,potency estimated from few doses,SLK; [15],1930 nM
same,potency estimated from few doses,SLK; [16],1930 nM
same,potency estimated from few doses,"SLK; compound concentrations:100 nM and 1000 nM (sheet 'Lestaurtinib' of Supplementary Table 1),run:Lestaurtinib_03260_R3,Plate:MR033",1310 nM
same,potency estimated from few doses,"STK10; compound concentrations:100 nM and 1000 nM (sheet 'Lestaurtinib' of Supplementary Table 1),run:Lestaurtinib_02339_R1,Plate:MR001",179 nM
same,potency estimated from few doses,STK10; [17],158 nM
same,potency estimated from few doses,"STK10; compound concentrations:100 nM and 1000 nM (sheet 'Lestaurtinib' of Supplementary Table 1),run:Lestaurtinib_02339_R3,Plate:MR001",80.5 nM
same,potency estimated from few doses,"STK10; compound concentrations:100 nM and 1000 nM (sheet 'Lestaurtinib' of Supplementary Table 1),run:Lestaurtinib_02364_R2,Plate:MR002",140 nM
same,potency estimated from few doses,STK10; [18],142 nM
same,potency estimated from few doses,"STK10; compound concentrations:100 nM and 1000 nM (sheet 'Lestaurtinib' of Supplementary Table 1),run:Lestaurtinib_02367_R3,Plate:MR003",144 nM
same,potency estimated from few doses,"STK10; compound concentrations:100 nM and 1000 nM (sheet 'Lestaurtinib' of Supplementary Table 1),run:Lestaurtinib_02407_R1,Plate:MR005",113 nM
same,potency estimated from few doses,STK10; [19],162 nM
same,potency estimated from few doses,"STK10; compound concentrations:100 nM and 1000 nM (sheet 'Lestaurtinib' of Supplementary Table 1),run:Lestaurtinib_02422_R2,Plate:MR006",47 nM
same,potency estimated from few doses,"STK10; compound concentrations:100 nM and 1000 nM (sheet 'Lestaurtinib' of Supplementary Table 1),run:Lestaurtinib_02437_R1,Plate:MR007",142 nM
same,potency estimated from few doses,"STK10; compound concentrations:100 nM and 1000 nM (sheet 'Lestaurtinib' of Supplementary Table 1),run:Lestaurtinib_02437_R3,Plate:MR007",18.2 nM
same,potency estimated from few doses,STK10; [20],137 nM
same,potency estimated from few doses,"STK10; compound concentrations:100 nM and 1000 nM (sheet 'Lestaurtinib' of Supplementary Table 1),run:Lestaurtinib_02443_R1,Plate:MR009",141 nM
same,potency estimated from few doses,"STK10; compound concentrations:100 nM and 1000 nM (sheet 'Lestaurtinib' of Supplementary Table 1),run:Lestaurtinib_02443_R3,Plate:MR009",154 nM
same,potency estimated from few doses,"STK10; compound concentrations:100 nM and 1000 nM (sheet 'Lestaurtinib' of Supplementary Table 1),run:Lestaurtinib_02473_R2,Plate:MR010",140 nM
same,potency estimated from few doses,"STK10; compound concentrations:100 nM and 1000 nM (sheet 'Lestaurtinib' of Supplementary Table 1),run:Lestaurtinib_02482_R1,Plate:MR011",131 nM
same,potency estimated from few doses,"STK10; compound concentrations:100 nM and 1000 nM (sheet 'Lestaurtinib' of Supplementary Table 1),run:Lestaurtinib_02482_R2,Plate:MR011",157 nM
same,potency estimated from few doses,"STK10; compound concentrations:100 nM and 1000 nM (sheet 'Lestaurtinib' of Supplementary Table 1),run:Lestaurtinib_02482_R3,Plate:MR011",136 nM
same,potency estimated from few doses,"STK10; compound concentrations:100 nM and 1000 nM (sheet 'Lestaurtinib' of Supplementary Table 1),run:Lestaurtinib_02487_R3,Plate:MR012",163 nM
same,potency estimated from few doses,"STK10; compound concentrations:100 nM and 1000 nM (sheet 'Lestaurtinib' of Supplementary Table 1),run:Lestaurtinib_02566_R2,Plate:MR014",144 nM
same,potency estimated from few doses,"STK10; compound concentrations:100 nM and 1000 nM (sheet 'Lestaurtinib' of Supplementary Table 1),run:Lestaurtinib_02566_R3,Plate:MR014",135 nM
same,potency estimated from few doses,"STK10; compound concentrations:100 nM and 1000 nM (sheet 'Lestaurtinib' of Supplementary Table 1),run:Lestaurtinib_02572_R3,Plate:MR015",157 nM
same,potency estimated from few doses,STK10; [1],181 nM
same,potency estimated from few doses,STK10; [2],179 nM
same,potency estimated from few doses,STK10; [3],137 nM
same,potency estimated from few doses,"STK10; compound concentrations:100 nM and 1000 nM (sheet 'Lestaurtinib' of Supplementary Table 1),run:Lestaurtinib_02601_R2,Plate:MR018",167 nM
same,potency estimated from few doses,"STK10; compound concentrations:100 nM and 1000 nM (sheet 'Lestaurtinib' of Supplementary Table 1),run:Lestaurtinib_02606_R1,Plate:MR019",135 nM
same,potency estimated from few doses,"STK10; compound concentrations:100 nM and 1000 nM (sheet 'Lestaurtinib' of Supplementary Table 1),run:Lestaurtinib_02606_R3,Plate:MR019",144 nM
same,potency estimated from few doses,STK10; [4],137 nM
same,potency estimated from few doses,"STK10; compound concentrations:100 nM and 1000 nM (sheet 'Lestaurtinib' of Supplementary Table 1),run:Lestaurtinib_02624_R3,Plate:MR020",115 nM
same,potency estimated from few doses,"STK10; compound concentrations:100 nM and 1000 nM (sheet 'Lestaurtinib' of Supplementary Table 1),run:Lestaurtinib_02724_R2,Plate:MR021",121 nM
same,potency estimated from few doses,"STK10; compound concentrations:100 nM and 1000 nM (sheet 'Lestaurtinib' of Supplementary Table 1),run:Lestaurtinib_02741_R2,Plate:MR023",134 nM
same,potency estimated from few doses,STK10; [5],140 nM
same,potency estimated from few doses,"STK10; compound concentrations:100 nM and 1000 nM (sheet 'Lestaurtinib' of Supplementary Table 1),run:Lestaurtinib_02748_R1,Plate:MR024",157 nM
same,potency estimated from few doses,STK10; [6],153 nM
same,potency estimated from few doses,"STK10; compound concentrations:100 nM and 1000 nM (sheet 'Lestaurtinib' of Supplementary Table 1),run:Lestaurtinib_02748_R3,Plate:MR024",115 nM
same,potency estimated from few doses,"STK10; compound concentrations:100 nM and 1000 nM (sheet 'Lestaurtinib' of Supplementary Table 1),run:Lestaurtinib_02752_R1,Plate:MR025",124 nM
same,potency estimated from few doses,"STK10; compound concentrations:100 nM and 1000 nM (sheet 'Lestaurtinib' of Supplementary Table 1),run:Lestaurtinib_02752_R2,Plate:MR025",141 nM
same,potency estimated from few doses,STK10; [7],97 nM
same,potency estimated from few doses,STK10; [8],132 nM
same,potency estimated from few doses,STK10; [9],93.1 nM
same,potency estimated from few doses,"STK10; compound concentrations:100 nM and 1000 nM (sheet 'Lestaurtinib' of Supplementary Table 1),run:Lestaurtinib_02766_R3,Plate:MR027",137 nM
same,potency estimated from few doses,STK10; [10],115 nM
same,potency estimated from few doses,"STK10; compound concentrations:100 nM and 1000 nM (sheet 'Lestaurtinib' of Supplementary Table 1),run:Lestaurtinib_02768_R3,Plate:MR028",133 nM
same,potency estimated from few doses,STK10; [11],134 nM
same,potency estimated from few doses,STK10; [12],130 nM
same,potency estimated from few doses,STK10; [13],113 nM
same,potency estimated from few doses,"STK10; compound concentrations:100 nM and 1000 nM (sheet 'Lestaurtinib' of Supplementary Table 1),run:Lestaurtinib_02896_R2,Plate:MR030",142 nM
same,potency estimated from few doses,STK10; [14],74.5 nM
same,potency estimated from few doses,STK10; [15],228 nM
same,potency estimated from few doses,STK10; [16],211 nM
same,potency estimated from few doses,TBK1; [17],822 nM
same,potency estimated from few doses,TBK1; [18],1610 nM
same,potency estimated from few doses,"TBK1; compound concentrations:100 nM and 1000 nM (sheet 'Lestaurtinib' of Supplementary Table 1),run:Lestaurtinib_02381_R1,Plate:MR004",1350 nM
same,potency estimated from few doses,"TBK1; compound concentrations:100 nM and 1000 nM (sheet 'Lestaurtinib' of Supplementary Table 1),run:Lestaurtinib_02381_R2,Plate:MR004",1600 nM
same,potency estimated from few doses,"TBK1; compound concentrations:100 nM and 1000 nM (sheet 'Lestaurtinib' of Supplementary Table 1),run:Lestaurtinib_02407_R3,Plate:MR005",1330 nM
same,potency estimated from few doses,TBK1; [19],703 nM
same,potency estimated from few doses,TBK1; [20],1320 nM
